# Screening results (PubChem)
# Most compounds without a hit are left out; they make up all but 3.2% or so of the library.
# pS6 MEF inh – Acumen qHTS Assay for Inhibitors of the mTORC1 Signaling Pathway in MEF (Tsc2-/-, p53-/-) Cells: Sytravon. Potency, µM (top dose mostly 38.3 µM), inactives show at the highest dose activity change, negative = inhibition, most hits filed as inhibitors. 0.78% of 44,000 active. Tsc2-/- p53-/- MEF, phospho-rpS6 immunofluorescence/PI, 24 h. AID 493208, 2011;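 further: plate controls were DMSO for no effect and rapamycin for full effect; nearly all actives have a fitted effect of over 50% in size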
#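 Read-out: phospho-S6 Alexa-488 intensity over PI intensity per well, scored as % active cells using thresholds from rapamycin (7.5 nM) and DMSO controls. Tsc2-/-, p53-/- MEFs exposed to compound for 24 h; PI cell count recorded as viability.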
# S16 viability – Cell viability qHTS assay in S16 Pmp22-F2sN cells; S16 Pmp22-F2sN Schwann cells viability, CellTiter-Glo, 24 h; Potency, µM (top dose mostly 57.5 µM), for inactives: at the top dose activity change, negative = cytotoxicity, actives largely listed as cytotoxic; 0.48% of 43,000 active; AID 1508642, 2021; further: nearly all actives have a fitted effect of over 65% in size
#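 S16 Pmp22-F2sN Schwann cells (500-1,000/well) in phenol-red-free DMEM with 10% FBS received 23 nL compound by pin tool for 24 h at 37 °C. Viability was then read as CellTiter-Glo luminescence after 15 min at room temperature.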
# p53null 32C tox – qHTS Screen for Compounds that Selectively Target Cancer Cells with p53 Mutations: Cytotoxicity of p53 Null Cells at the Permissive Temperature. 0.62% of 55,000 active. H1299-neo p53 null cells, ATP luminescence, 24 h, 32C. Potency, µM (top dose mostly 46.1 µM), for the others: at the highest dose activity change, negative = cytotoxicity, most hits filed as cytotoxic. AID 903, 2007;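 further: 0% = DMSO only and -100% = full killing by 100 µM tamoxifen; nearly all actives have a fitted effect of over 55% in size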
#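 AC50 values derive from Hill modelling of qHTS concentration-response data (up to 46 uM) in H1299-neo cells. Cells were treated 24 h at 32C following overnight attachment at 37C; viability was read as cellular ATP.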
# PMP22 txn prim – Cell-based coincidence reporter assay to measure PMP22 gene transcription in S16 Pmp22-F2sN cells - Primary screen | 2% of 43,000 active | S16 Pmp22-F2sN Schwann cells (luciferase reporters placed in the Pmp22 gene), FLuc/NLuc coincidence luminescence, 24 h | Potency, µM (doses to about 57.5 µM), without a hit: at the highest dose activity change, negative = inhibition, actives largely listed as inhibitors; active means clear falling dose curves in both reporters; inconclusive means both reporters move, but less clearly or upward; inactive means either reporter flat; the % is the NLuc reporter signal
#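 S16 Schwann cells carrying FLuc/NLuc coincidence reporter in the Pmp22 3' UTR treated with compound 24 h at 37C; FLuc then NLuc luminescence read sequentially by dual-luciferase reagents.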
# p53null 39C tox – qHTS Screen for Compounds that Selectively Target Cancer Cells with p53 Mutations: Cytotoxicity of p53 Null Cells at the Nonpermissive Temperature; 0.97% of 55,000 active; Potency, µM (top dose mostly 46.1 µM), without a hit: at the top dose activity, negative = cell killing, most hits filed as cytotoxic; H1299 p53-null (neo) cells, 39C, ATPlite viability, 24 h;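 further: 0% = DMSO only and -100% = full killing by 100 µM tamoxifen; nearly all actives have a fitted effect of over 50% in size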
#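 H1299 lung cancer cells, p53-null (H1299-neo) or expressing p53 A138V (H1299-p53A138V), were plated overnight at 37C, then exposed to compounds at up to 46 uM for 24 hr at 39C. Viability was read by ATP-based luminescence.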
# Starred values were filed as active, the others as inactive; u = inconclusive; x = no result given. Unless noted, the call rests on the fitted dose curve; in most records, active means well fitted curve in the direction sought with a large enough effect; inconclusive means small, poorly fitted or top-dose-only effect, or another doubt; inactive means no such curve, though single readings can be large; an effect the other way counts as inactive or inconclusive. Unless noted, on the % scale 0 is the no-effect control and ±100 the full control effect; potency means the concentration at half of the fitted maximal effect.
SMILES,pS6 MEF inh,S16 viability,p53null 32C tox,PMP22 txn prim,p53null 39C tox
O=C(Cn1cc(S(=O)(=O)Cc2cccc(Cl)c2)c2ccccc21)Nc1ccccc1C(F)(F)F,18µM*,u,-4%,u,-12%
Cc1ccccc1/C=C(\C#N)c1nc(-c2ccc(Cl)cc2)cs1,7%,24%,-7%,-10%,-27%
CCN(CC)CCCNc1sc(S(=O)(=O)c2ccccc2)nc1S(=O)(=O)c1ccc(Cl)cc1,9.3µM*,u,2%,u,u
O=C(Cn1nc(N2CCN(c3ccccc3)CC2)ccc1=O)NCc1cccc(Cl)c1,-6%,5%,8%,13%,-5%
Cc1ccc(NS(=O)(=O)c2cc(-c3cnc(C4CC4)o3)ccc2C)cc1Cl,u,14µM*,39%,u,u
CCc1nnc(NC(=O)c2nc(S(=O)(=O)Cc3ccc(C)cc3)ncc2Cl)s1,u,u,u,u,16µM*
CC(C)(C)C(=O)Nc1ccc(-c2nc3ccccc3s2)cc1,3%,0%,0.5µM*,-4%,0.63µM*
COc1ccc(-c2cc(C(F)(F)F)nc(S(=O)(=O)CCCC(=O)Nc3cccc(O)c3)n2)cc1OC,u,8.9µM*,25%,6µM*,u
O=C(Cc1ccccc1)Nc1sc2c(c1C(=O)Nc1ccccc1)CCCCC2,u,-12%,-7%,u,-18%
CCc1nnc(NC(=O)c2nc(SCc3ccccc3F)ncc2Cl)s1,2%,6%,1%,-24%,-12%
CCN1CCN(c2cc(C)c3cc(NC(=O)c4cc(Br)ccc4Cl)ccc3n2)CC1,u,u,-10%,u,u
COc1ccc(C(=O)COC(=O)c2cccc(NC(=O)c3ccc(OC)c(OC)c3)c2)cc1,-18%,-4%,16µM*,-13%,u
O=C(c1cc2ccc3cccnc3c2[nH]1)N1CCN(c2ccc(Cl)cc2)CC1,2%,-5%,-10%,-5%,-15%
COc1ccccc1C(=O)N(c1ccc(C)cc1)S(=O)(=O)c1ccc(Cl)cc1,20%,x,15%,x,-2%
COc1ccc(-c2nc3cc(NC(=O)Cc4ccc(Cl)cc4)ccc3o2)cc1OC,4.1µM*,7%,u,u,10µM*
CCOC(=O)c1ccccc1NC(=O)c1nn(-c2ccc(C)cc2)c(=O)n(C)c1=O,-4%,5%,-4%,-3%,24%
O=C(Nc1ccc(Br)cc1)c1ccc(F)c(S(=O)(=O)NC2CCCCCC2)c1,-17%,u,46%,u,5%
CCCOc1ccc(-c2nc(N3CCC(C)CC3)c3ccccc3n2)cc1,1%,x,3%,x,5%
Cc1ccc(-c2cn3c(n2)sc2cc(C(=O)NCCCN4CCCCCC4)ccc23)cc1,0%,u,7%,u,-15%
Cc1ccc(C)c(N2CCN(C(=O)Cn3nc(Cc4cccnc4)c4ccccc4c3=O)CC2)c1,-1%,u,16%,u,22%
CCOC(=O)c1ccc(NS(=O)(=O)c2ccc3c(c2)OCCO3)cc1,-14%,-6%,5%,-20%,1%
Cc1ccc(C)c(CN2C(=O)c3ccccc3S(=O)(=O)c3ccc(C(=O)NCCCN4CCCC(C)C4)cc32)c1 (configuration not stated),u,u,-1%,u,u
CC(=O)c1cccc(Nc2nc(-c3cccc(C)c3)nc3ccccc23)c1,u,u,u,u,11µM*
CCCCNC(=O)c1cc(-c2ccc(OC)cc2)nc2n[nH]c(-c3cccc([N+](=O)[O-])c3)c12,-5%,16µM*,1%,u,15%
Cc1ccc(CCNC(=O)c2ccc3c(c2)nc2n3CCOC2)cc1,-5%,18%,-5%,-1%,-10%
SMILES,pS6 MEF inh,S16 viability,p53null 32C tox,PMP22 txn prim,p53null 39C tox
COc1ccc(-c2csc3ncnc(Nc4cc(OC)cc(OC)c4)c23)cc1,1%,-19%,u,-22%,u
O=C(c1cc2ccc3cccnc3c2[nH]1)N1CCCCC1,4%,-7%,2µM*,-6%,0.79µM*
O=C(NCCc1ccccc1)c1ccc(Cn2c(=O)c3cccn3c3cccnc32)cc1,1%,11%,-1%,-35%,-6%
CCOc1ccccc1NC(=O)c1nc(S(=O)(=O)Cc2cccc(C)c2)ncc1Cl,u,3.2µM*,15%,1.7µM*,u
CCOc1c(Br)cc(C2CC(=O)Nc3cc4c(cc32)OCO4)cc1OC (configuration not stated),15µM*,u,45%,u,u
Cc1ccc(C(=O)Nc2nnc(SCC(=O)N3CCCc4ccccc43)s2)cc1,x,x,1.3µM*,x,x
CCOC(=O)c1ccccc1NC(=O)Cn1ccn2nc(-c3ccc(OCC)cc3)cc2c1=O,0%,-4%,-1%,7%,-7%
Cc1cc(S(=O)(=O)NCC(c2ccco2)S(=O)(=O)c2ccccc2)ccc1F (configuration not stated),-4%,u,0%,-27%,24%
CCC1CN(C(=O)N2CCC(C(=O)N(C)Cc3ccccc3)CC2)c2ccccc2O1 (configuration not stated),5%,1%,12%,-21%,0%
Cc1cc(N2CCN(C)CC2)nc2ccc(NC(=O)Nc3cccc(Cl)c3)cc12,u,25µM*,1%,u,u
O=C(Nc1cccc(S(=O)(=O)Nc2ccc(Cl)cc2)c1)c1cc2c(s1)CCCC2,x,x,8%,x,2.8µM*
COc1ccc(CNC(=O)c2cc(-c3ccc(OC)c(OC)c3)nc3n[nH]c(-c4ccc(C)cc4)c23)cc1,15µM*,-13%,-12%,u,-2%
Cc1ccc(-c2cn3c(n2)sc2cc(C(=O)NCCCN4CCCCC4)ccc23)cc1,7%,4µM*,-3%,8.9µM*,-12%
CCCN(CCC)c1ccc(C2N=C(N)Nc3nc4ccccc4n32)cc1 (configuration not stated),-4%,u,u,u,3.2µM*
COC(=O)c1c(SCC(=O)Nc2ccccc2C(F)(F)F)[nH]c2ccc(Cl)cc2c1=O,-3%,14%,-25%,-10%,6.3µM*
Oc1cccc(C(Nc2ccccn2)c2ccc3cccnc3c2O)c1Cl (configuration not stated),u,x,u,x,4µM*
Cc1ccc(-c2nc3c(c(SCC(=O)N(C)c4ccccc4)n2)Cc2c(CO)cnc(C)c2O3)cc1,0%,u,2%,u,-11%
